# Assay results published in the supplement of paper PMC3334620.
# In all, about 33,000 sequences were measured (“E-score (-0.5 to 0.5)”: median about -0.01, highest 2% from about 0.26 on). Only a selection was taken, and the highest values are over-represented in it overall.
# Target: Ste12 (UniProt P13574)
# Assay: PBM E-score (8-mer binding enrichment) (E-score (-0.5 to 0.5)); higher = stronger / more preferred TF binding
# Details: protein concentration: 200 nM; construct: GST-DNA-binding domain
# Outline: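 Yeast transcription factors carrying a GST tag, as full-length proteins or DNA-binding domains, were produced by PURExpress in vitro transcription/translation. About 100-200 nM protein was applied to universal all-10-mer Agilent arrays, double-stranded by primer extension on fresh or once-stripped slides. Bound protein was detected with fluorescent anti-GST, and scans were normalised with masliner. The Universal PBM Analysis Suite gave each ungapped eight-base word, pooled with its reverse complement, an E-score, a modified Wilcoxon-Mann-Whitney statistic.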
# UniProt P13574, sequence (P13574 whole entry): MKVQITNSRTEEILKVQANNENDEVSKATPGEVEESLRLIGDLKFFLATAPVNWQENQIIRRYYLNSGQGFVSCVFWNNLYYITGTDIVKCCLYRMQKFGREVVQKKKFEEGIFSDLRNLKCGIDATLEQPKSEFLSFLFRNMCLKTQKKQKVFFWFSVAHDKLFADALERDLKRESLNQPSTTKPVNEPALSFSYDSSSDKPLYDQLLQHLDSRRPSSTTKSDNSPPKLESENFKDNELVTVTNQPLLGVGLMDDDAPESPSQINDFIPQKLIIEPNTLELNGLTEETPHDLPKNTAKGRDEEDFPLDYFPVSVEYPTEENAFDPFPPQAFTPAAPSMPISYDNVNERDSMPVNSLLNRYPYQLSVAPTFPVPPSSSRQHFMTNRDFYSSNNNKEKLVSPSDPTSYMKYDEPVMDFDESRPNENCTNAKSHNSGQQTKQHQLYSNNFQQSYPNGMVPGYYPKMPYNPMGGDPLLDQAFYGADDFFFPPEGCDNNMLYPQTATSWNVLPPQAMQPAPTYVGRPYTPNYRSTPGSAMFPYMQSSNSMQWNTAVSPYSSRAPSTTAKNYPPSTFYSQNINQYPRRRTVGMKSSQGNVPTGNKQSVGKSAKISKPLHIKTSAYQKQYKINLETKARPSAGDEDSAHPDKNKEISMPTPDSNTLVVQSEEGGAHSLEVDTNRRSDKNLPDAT
row,Sequence,PBM E-score
1,CCAGGCTC,-0.124
2,AAAAGTAT,0.178
3,AGCGAGAT,0.119
4,AATTTTTC,0.181
5,ACGGCAAG,0.0378
6,AAGTAGCA,0.0754
7,ATGAAACA,0.495
8,TTCTAAAA,0.292
9,ATGTTCTC,-0.124
10,GCCACCCA,-0.106
11,AAGTCACC,-0.0787
12,AAAATATA,0.241
13,AGCCAGAC,-0.132
14,AAAACGCC,0.099
15,AATATAAG,0.198
16,ACTCTGAT,0.146
17,ATCAATTA,0.289
18,TGGAAAAA,0.302
19,ATTGAAAA,0.352
20,AGTAGACG,-0.0195
21,ATTCCACC,0.113
22,TAATCGAA,0.185
23,CAAACCTA,0.0393
24,ATCTCAAA,0.27
25,AGCAGGTG,-0.0318
26,ACGATCGA,-0.106

row,Sequence,PBM E-score
1,CAACATCA,0.0676
2,GCCTCCCA,-0.104
3,CATACCAA,-0.0054
4,CGTTTCAG,0.482
5,GAAAATTA,0.206
6,TGAGGTAA,0.128
7,ACCAAAAA,0.27
8,ATCCCTTG,-0.0717
9,GAGCTCGC,-0.0349
10,ACATTTAA,0.32
11,AGTTTCAT,0.428
12,CGCGCGGC,0.306
13,GAGTGAAA,0.204
14,AAACAAGC,0.202
15,GGTCTTCA,-0.164
16,GTCACTAA,0.0793
17,TAGGCGGA,-0.0248
18,CCTATAGA,0.00311
19,AGTAGAAA,0.297
20,CGGGACTA,-0.0932
21,CCGTTTCG,0.164
22,CTTATGAA,0.204
23,ACTAGCTA,-0.0308
24,CAACAGTG,0.104
25,TACTGAAA,0.358
26,AAATAAAT,0.169

row,Sequence,PBM E-score
1,ACCGCGCG,0.273
2,GTGAGACA,0.256
3,TTCATAAA,0.324
4,GCTCAGCA,-0.0833
5,CAAATTAA,0.203
6,CGTGTTTA,0.0319
7,GATGAACA,0.00898
8,CACCATAG,-0.041
9,AGATGAAA,0.39
10,ATGGTAGC,-0.0629
11,AGGATGAA,0.128
12,CATGGCGG,-0.0453
13,ACTTGAAG,0.119
14,TAAACAAA,0.244
15,GCACAAAA,0.165
16,ACTGAAAG,0.175
17,ACGACAGT,-0.147
18,ACAAAGAT,0.0339
19,ACTTTCAG,0.0489
20,GAACCCAA,-0.0682
21,TACCAGAA,0.253
22,ATTTCAAG,0.0717
23,AGTTAAAA,0.286
24,CCCAAAGA,0.18
25,AATGCTAG,-0.181
26,CAAACATC,0.192

row,Sequence,PBM E-score
1,CCTTAAAA,0.162
2,TCGGAAAA,0.275
3,GACCAGGA,-0.183
4,GTACCAAA,0.0457
5,TTCCGAAA,0.264
6,CACTATGC,-0.0894
7,GGAGGACA,-0.106
8,AGATCTCA,0.0566
9,CGCGCGCA,0.208
10,AGTAACAA,0.0502
11,CAACTTAA,0.0143
12,CGACCTTA,0.111
13,CCGGGCAA,-0.0289
14,AAAATTAA,0.134
15,GATACATC,0.0608
16,GGTTCTCA,0.0128
17,CACACCAG,0.0883
18,GGTTTCCA,-0.0565
19,CTTCGAAA,0.132
20,AGGTTTCG,0.144
21,ATTTCTAC,0.253
22,CGATGAAC,0.124
23,TGAAAACA,0.162
24,AGAAACCA,0.194
25,AGGCGAAG,-0.178
26,AATTTATC,0.281

row,Sequence,PBM E-score
1,ATCCCCTA,-0.0687
2,AATATTAT,0.24
3,GGTATACA,-0.0232
4,ACTTTGAC,-0.101
5,AATTAAGT,0.118
6,TCAAACAA,0.266
7,CGACCGTC,-0.173
8,CTGTTACC,-0.03
9,CGGCATAA,-0.0029
10,ATTAATTC,0.308
11,CGAGCCGA,-0.0584
12,AGTTCAAA,0.138
13,TTATCGAA,0.196
14,ACCATCGC,0.0245
15,TTACCAAA,0.263
16,GCTGAGCC,-0.0937
17,AGCGTTTA,-0.122
18,TCAAAACA,0.209
19,CAGAAACA,0.156
20,ACCAAAAC,0.235
21,ATGAGAAC,0.118
22,ATTGAAAT,0.233
23,ATCCGATG,0.277
24,GCCCCGAC,-0.135
25,ATCCAAGA,0.136
26,CAATTCTC,0.00128

row,Sequence,PBM E-score
1,CATAGCGG,-0.207
2,CACTCAAA,0.0429
3,GATAAATA,0.215
4,AAAAAGCG,0.317
5,ACAAATCA,0.0844
6,AGGTTTTG,0.0633
7,AAAATATT,0.266
8,AAGAGTTG,-0.149
9,CTCAAGGA,-0.181
10,GCGTTACA,0.139
11,CCCATACG,-0.123
12,ATGTCTTA,0.134
13,CCCAGGGC,-0.256
14,TGAAAGAA,0.131
15,GGTGGGAA,0.127
16,TAACCCGA,-0.0489
17,ATTGAAAC,0.398
18,AATTTCCG,0.211
19,GTTGCGAA,0.093
20,AAAACGGT,0.152
21,AAACAGTT,0.245
22,CCGTTTTC,0.133
23,ACATGAAA,0.283
24,CGCCCCAA,0.296
25,CATAATAA,0.136
26,AGGTTGGA,0.114

row,Sequence,PBM E-score
1,AAACAAAT,0.28
2,GAGTTGTA,-0.0493
3,CTGAATCC,0.0117
4,CAATACAC,0.0704
5,GAAACAGC,0.232
6,CAGTTAAA,-0.00288
7,GAAGGTTA,-0.115
8,AGACCGTA,-0.0932
9,CCTGAAAG,-0.179
10,CATCAAAA,0.221
11,ACCCATCC,0.00204
12,AATTTCAT,0.0623
13,ATTTTTTA,0.331
14,ACAACTTA,0.053
15,CCTTTTAA,0.0649
16,CTAAAAAC,0.023
17,AAATATGA,0.308
18,ATTTGTTA,0.274
19,CAACTTTA,0.161
20,CCAATCCG,0.281
21,CAAAATTA,0.247
